The target in one test is Hexose transporter 1 (Plasmodium falciparum) (UniProt O97467). The test can be described thus: ST_JUDE_LEISH: Cytotoxicity at 2uM final concentration against transgenic Leishmania Mexicana promastigotes LmPfHT that are glucose transport deficient and complemented with the Plasmodium falciparum hexose transporter. Activity is measured by DNA content using SYBR green in vitro. Type of test: functional.
One may read the inhibition as the relative decrease from the control value, in per cent. `COc1ccc(-c2cccc(NC(=O)c3ccc(Cl)cc3)c2)cc1CN1CCCN(C)CC1`: the inhibition stood at 8.76%. Same read-out and setting: next, `COc1ccc2c(N/N=C/c3ccccc3[N+](=O)[O-])ccnc2c1`: -0.53%; `O=C(Nc1cc(Cl)cc(Cl)c1)c1cnn(-c2ccc(F)cc2)c1C1CCNCC1`: -0.39%. Consider `COc1ccc2nccc([C@@H](O)CN3CCC(NCc4nc5c([N+](=O)[O-])cccc5[nH]4)CC3)c2c1`, for which the inhibition was 2.99%. Turning to `O=C(Nc1ccc(Cl)cc1)c1cccc(CN2CCCN(Cc3cccc(O)c3)CC2)c1`, the inhibition is -0.04%.

The target of the next test is Glucose transporter (Leishmania mexicana) (UniProt O61059). The test can be described thus: ST_JUDE_LEISH: Cytotoxicity at 2uM final concentration against transgenic Leishmania Mexicana promastigotes LmGT2 that are glucose transport deficient and complemented with the L. Mexicana glucose transporter 2. Activity is measured by DNA content using SYBR green in vitro. Type of test: functional.
Consider `CC(=O)Oc1c(C(=O)C2CCC(C(C)(C)C)CC2)c(OC(C)=O)c2ccccc2c1OC(C)=O` (stereo not given), for which the inhibition is 7.73%.

On to `CCOC(=O)c1cccc(NC(=N)Nc2nc(C)cc(NCCc3ccccc3)n2)c1`, for which the inhibition came out at 5.39%. On to `COc1cccc(Nc2nc(C)cc(Nc3cccc(C#N)c3)n2)c1`, for which the inhibition came out at 4.27%. With `CC(C)CNC(=O)CN1C(=O)C(c2ccccc2)(c2ccccc2)N=C1N`, the inhibition was found to be 2.29%. On to `CCOc1ccc(OCC(=O)Nc2nc(-c3ccc(OC)cc3)c(C)s2)cc1`, for which the inhibition was found to be 1.45%. Turning to `COc1ccc2ncc(Cl)c([C@H](O)CN3CCC(NCc4cc5c(cn4)OCCO5)CC3)c2c1`, the inhibition is 6.66%. Consider `CCCOc1ccc(-c2nonc2NC(=O)c2ccccc2OC)cc1OCCC`, for which the inhibition was determined as 10.7%. Regarding `Nc1nc(N)c2c(ccc3nn(Cc4cccnc4)cc32)n1`, the inhibition amounted to 4.81%. Take `Nc1nc(N)c2c(ccc3c2ccn3Cc2cccc(F)c2)n1`: the inhibition was found to be 99.8%. As to `N#Cc1cc(C(=O)c2cc(Cl)ccc2O)cn(-c2cccc(C(F)(F)F)c2)c1=O`, the inhibition amounted to 5.33%. The same measure, in the same setting: to `CN1CCC(C(=O)Nc2ccc(-c3ccc(-c4nc5ccccc5[nH]4)cc3)cc2)CC1` belongs 0.83%; to `COc1ccc(CNCC(C)(C)c2nc(-c3ccc(Cl)c(O)c3)c(-c3ccncc3)[nH]2)cc1`, -2.74%; to `CCCC(C)N(Cc1ccc(C(C)(C)C)cc1)C(=O)c1cccc(OC)c1` (stereo not given), -2.72%. With `Cc1ccc(C)c2sc(N3CCN(C(=O)c4ccc([N+](=O)[O-])o4)CC3)nc12`, the inhibition was found to be 7.78%. Regarding `O=c1c2ccc(Sc3ccccn3)cc2n(-c2ccccc2)c2cc(Sc3ccccn3)ccc12`, the inhibition worked out at 2.64%. For `CC(C)(C)c1cc(C(=O)Nc2cccnc2)cc(C(=O)Nc2cccnc2)c1`, the inhibition was found to be 2.38%. Regarding `O=C(/C=C/c1ccc(Cl)c(Cl)c1)NC1CCN(CCNC(=O)c2cccc(Cl)c2)CC1`, the inhibition was 2.53%. With `CCNc1cc(C(=O)N[C@@H](Cc2ccccc2)[C@H](O)CNCc2cccc(OC)c2C)cc(N2CCCCS2(=O)=O)c1`, the inhibition amounted to 2.02%.

`CCCNCc1ccc(-c2ccc(CN(CCOC)C(=O)c3ccco3)cc2)nc1`: the inhibition was 2.77%. The same measure, in the same setting: to `CCc1cc(-c2onc(C(F)(F)F)c2-c2ccccc2)c(O)cc1OC` belongs 7.43%; to `O=C(NCc1cccc(Cl)c1)c1ccc(CNC2CCN(Cc3ccccc3)CC2)cc1`, 2.18%; to `O=C(CNCC1CCCCC1)Nc1cc(C(F)(F)F)ccc1Cl`, 1.07%. For `O=C(N[C@H]1CCN(Cc2ccc(OC3CCN(Cc4ccccc4)CC3)cc2)C1)c1ccc(Cl)c(Cl)c1`, the inhibition was -1.06%.

For the compound `Cc1ccc(N)cc1-c1nc(NC2CC(C)(C)NC(C)(C)C2)nc2c1ccc(=O)n2-c1c(F)cccc1F`, the inhibition stood at 2.03%. As to `Cc1cc2ccc(-c3cccc(CN)c3)cc2nc1N`, the inhibition is 0.73%.

As to `Nc1nccc2ccc(-c3cccc4ncccc34)cc12`, the inhibition turned out to be 1.15%. For `CCC1CN2CCc3c([nH]c4ccccc34)C2CC1CC1=NCCc2c1[nH]c1ccccc21` (stereo not given), the inhibition stood at 2.74%. Take `OC(CNCc1cccc(Oc2ccc(Cl)cc2)c1)c1cccc(C(F)(F)F)c1` (stereo not given): the inhibition was -0.71%.

For `Cc1cc(N[C@@H](CC(C)C)C(=O)NCCOc2ccccc2)nc(NCCOc2ccccc2)n1`, the inhibition was 17.1%.

On to `Nc1c2c(nc3ccc(C(=O)Nc4cc(I)c(O)c(I)c4)cc13)CCCC2`, for which the inhibition was determined as 1.74%. For the compound `O=C(N[C@H]1CCN(Cc2ccc(OCCCN3CCCCC3)cc2)C1)c1ccc(Cl)c(Cl)c1`, the inhibition stood at 3.42%. With `OC(CNCCCc1ccccc1)c1cc(OCc2ccccc2)cc(OCc2ccccc2)c1` (stereo not given), the inhibition stood at 1.79%.

For the compound `O=C(NC1CC1c1ccccc1)N(CCCn1ccnc1)Cc1csc(-c2ccc(CNCc3ccccc3)cc2)n1` (stereo not given), the inhibition is 3.57%. In the case of `Cc1cc(O)nc(NC(=N)NOCc2ccccc2)n1`, the inhibition is 1.07%. For the compound `CCCCCCNC(=N)c1ccc2[nH]c(-c3ccc(O)cc3)nc2c1`, the inhibition was 3.78%. Consider `COc1ccc(-c2cccc(NC(=O)c3ccc(Cl)cc3)c2)cc1CN1CCCN(C)CC1`, for which the inhibition came out at 7.23%. Consider `COc1ccc2c(N/N=C/c3ccccc3[N+](=O)[O-])ccnc2c1`, for which the inhibition was 3.75%.

As for `O=C(Nc1cc(Cl)cc(Cl)c1)c1cnn(-c2ccc(F)cc2)c1C1CCNCC1`, the inhibition came to 1.72%. Same read-out and setting: next, `COc1ccc2nccc([C@@H](O)CN3CCC(NCc4nc5c([N+](=O)[O-])cccc5[nH]4)CC3)c2c1`: 1.31%.

On to `O=C(Nc1ccc(Cl)cc1)c1cccc(CN2CCCN(Cc3cccc(O)c3)CC2)c1`, for which the inhibition was 0.01%.

The values are drawn from ChEMBL document CHEMBL3433997, “St. Jude Leishmania screening dataset” (2016).
